FUS suppressor: qHTS for Suppressors of FUS Proteinopathy: Primary screen using FUS-linked yeast assay. S. cerevisiae FUS-expressing, growth rescue, OD600, 24 h. Potency, µM (series often up to 76.6 µM), usual class: activators. 390,000 tested, 0.24% active;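 further: plate controls were DMSO vehicle for no effect and reference control for full effect; nearly all actives have a fitted effect of over 55% in size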
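S. cerevisiae expressing FUS from galactose induction served as the toxicity model. Growth after 24hr at 30C, read as absorbance at 600 nm, indicates suppression of toxicity; compounds dosed at several concentrations.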
TDP-43 yeast inh: qHTS of TDP-43 Inhibitors; Potency, µM (series often up to 46.1 µM), without a hit: at the top dose growth rescue (activation), most hits filed as activators; 410,000 tested, 1.8% active; TDP-43 expressing yeast growth rescue, BacTiter-Glo, 24 h; AID 652104, 2013; further: % of control where 0% means no effect; nearly all actives have a fitted effect of over 50% in size
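Yeast cells expressing TDP-43 under galactose induction are exposed to compounds for 24 hr at 30 deg C. BacTiter-Glo luminescence measures growth, so protective compounds score as activators.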
ClpP mod: qHTS Assay for Activators of ClpP | 340,000 tested, 1.9% active | purified B. subtilis ClpP, FRET peptide cleavage, 20 min | Potency, µM (titrated, usually from 57.5 µM), for the others: at the highest dose activity change, negative = active | AID 651965, 2013; active means well fitted falling curve with a large enough effect; inconclusive means small, poorly fitted or top-dose-only effect; inactive means no such curve, though single readings can be large or run the other way; further: the source files actives as falling curves though it sought activators and does not explain the sign; nearly all actives have a fitted effect of over 65% in size
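FRET quenching reversal measured ClpP activation: 10 microg/mL B. subtilis ClpP at pH 8 with the FRET-FV decapeptide, read at 430 nm after 320 nm excitation. The 20-min minus 0-min signal was scaled between DMSO/no-enzyme wells and ADEP (5.8 microM final).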
MmCpn inh: Inhibitors of TCP-1 ring complex (TRiC) of Methanococcus maripaludis (MmCpn): qHTS; Potency, µM (series often up to 76.9 µM), for inactives: at the top dose activity, negative = inhibition, usual class: inhibitors; purified Mm-Cpn ATPase, ADP Transcreener TR-FRET; 330,000 tested, 0.031% active; AID 504842, 2011; further: on the % scale 0 is the no-effect control and ±100 the full control effect; nearly all actives have a fitted effect of over 80% in size
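ATPase read-out: TR-FRET ADP immunoassay (anti-ADP Eu cryptate vs ADP-d2), ex 320 nm, em 590/665 nm; signal drops as ADP forms. Enzyme 25 nM, ATP 10 uM, 30 min at 37°C after 10 min compound preincubation.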
aSyn yeast inh: qHTS of alpha-syn Inhibitors | Yeast expressing alpha-synuclein, growth rescue, BacTiter-Glo, 24 h | Potency, µM (top dose mostly 46.1 µM), for the others: at the top dose growth rescue (activation), most hits filed as activators | 370,000 tested, 0.14% active | AID 652106, 2013; further: % of control where 0% means no effect; nearly all actives have a fitted effect of over 65% in size
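Screening used galactose-induced yeast with toxic alpha-synuclein levels, exposed to compound for 24 hr at 30 deg C. Cell growth, read with BacTiter-Glo luminescence, gave the measured signal.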
Abeta yeast res: qHTS for compounds that reverse cellular toxicity of Amyloid beta (A-beta) peptide in yeast: Primary Screen; Potency, µM (top dose mostly 46.1 µM), most hits filed as activators; yeast expressing A-beta42, growth rescue, OD600, 48 h; response scale: 0% DMSO, 100% iron-clioquinol control; 410,000 tested, 0.063% active; AID 1347071, 2019; further: nearly all actives have a fitted effect of over 55% in size
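Growth rescue measured by 600 nm absorbance after 48 h yeast culture at 30 C with compound. Values normalized between DMSO and an equimolar ferric chloride plus clioquinol control.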
Active calls of the source: *; i = inactive; ? = inconclusive; / = no result shown; [ ] = dose if it differs, or a comment. Most compounds without a hit are left out; they make up all but 3.6% or so of the library. Unless noted, the call rests on the fitted dose curve; in most records, active means well fitted curve in the direction sought with a large enough effect; inconclusive means small, poorly fitted or top-dose-only effect, or another doubt; inactive means no such curve, though single readings can be large; an effect the other way counts as inactive or inconclusive. Potency means the concentration at half of the fitted maximal effect.

SMILES | FUS suppressor | TDP-43 yeast inh | ClpP mod | MmCpn inh | aSyn yeast inh | Abeta yeast res
COc1ccc2cc(C#N)c(NC(C)C)nc2c1 | i | 14% | 22µM* | 0% | -1% | i
COC(=O)c1ccc(OC)c(CN2C(=O)N(c3ccc(C(C)=O)cc3)S(=O)(=O)c3ccccc32)c1 | i | 9% | 1% | / | / | i
C=CC[C@H](CC(=O)N(CCO)Cc1ccccc1)C(=O)N[C@H](COC(=O)[C@@H](CC=C)CC(=O)OC(C)(C)C)Cc1ccccc1 | 7.9µM* | -15% | 1% | 1% | -2% | i
COc1ccc(CN2[C@@H](CC(=O)O)c3ccc(/C=C/C(=O)O)cc3S2(=O)=O)cc1 | / | / | 0% | / | / | /
O=C(c1ccc(-n2cccn2)cc1)N1CCc2c([nH]c3ccccc23)C1c1ccccn1 (stereo not drawn) | ? | ? | -5% | 3% | ? | ?
CC[N+](CC)(CC)CCOc1ccc(/C=C/c2ccccc2)cc1 | i | 35µM* | -22% | -1% | 10% | i
Cc1[nH]nc2c1-c1nc3ccccc3nc1C(C)(C)C2 | i | 22µM* | 14µM* | 0% | 0% | i
CCc1ccc(C2=Nn3c(nnc3-c3cccs3)SC2)cc1 | i | 11µM* | -3% | -2% | 0% | i
Clc1ccc(/C=C/c2ccc3ccccc3n2)c(Cl)c1 | / | / | -6% | / | 3% | /
CC(OC(=O)/C=C/c1ccccc1)C(=O)Nc1ccc2c(c1)OCCO2 (stereo not drawn) | i | 12% | 3% | 0% | 6% | i
Oc1ccccc1-c1nc(NCC2CCCO2)c2ccccc2n1 (stereo not drawn) | i | 11µM* | -2% | -7% | -9% | i
CN(C)S(=O)(=O)c1cccc(NC(=O)c2cc(-c3cccs3)nc3ccccc23)c1 | / | 16% | 16µM* | ? | 5% | i
CCOc1ccc(CNC(=O)c2cnc3sc(N4CCOCC4)nn3c2=O)cc1OC | i | -2% | 28µM* | / | / | i
Cc1ccc(C(=O)C[n+]2ccc(-c3nnc4n3CCC4)cc2)cc1 | / | 8% | 11µM* | 0% | -1% | i
C=C(C)CSc1nc2sc3c(c2c(=O)n1Cc1ccccc1)CC(C)(CC)OC3 (stereo not drawn) | i | 2% | -19% | / | / | i
CC1=CC(c2ccccc2)n2nc(N3C(=O)c4ccccc4C3=O)nc2N1 (stereo not drawn) | i | -9% | 72% | 1% | 9% | i
Cc1ccc(C)n1-c1nnc(N2CCCC(C(=O)NCc3cccc(F)c3)C2)s1 (stereo not drawn) | i | 12% | -1% | / | / | i
COc1ccccc1CNc1ncnc2c1c(-c1ccccc1)cn2-c1cccc(C)c1 | i | ? | 28µM* | / | / | i
CCN(CC)C(=O)CSc1nnc(-c2cc(-c3ccc(Cl)cc3)nc3ccccc23)o1 | i | 7% | -2% | -6% | 6% | i
O=C(N/N=C/c1cn(-c2ccccc2)nc1-c1cccs1)c1ccccc1F | / | 18% | ? | -22% | 0% | i
Nc1nc(-c2ccccc2)[nH]c(=O)c1N | i | 9% | 28µM* | -1% | 0% | i
COc1ccc(OCCCC(=O)ON=C(N)c2ccccc2Cl)cc1 | i | 10µM* | 0% | -2% | 4%[1.84 µM] | i
CCc1n[nH]c(=S)n1N=C1CCC(C)CC1 (stereo not drawn) | i | 3.5µM* | -2% | -2% | -10% | i
C=CCNc1ccc(C(=O)O)cc1 | i | 14µM* | -1% | 1% | 11% | i

Screening results: PubChem BioAssay, National Center for Advancing Translational Sciences (NCATS)
